Measured values published in PubChem BioAssay (Tox21).
Values joined by “and” are separate entries in the source; they are usually repeats but may differ in a detail not shown here. Equal values may be shown once. Records with an inconclusive call do not appear. Where a call stands in place of a potency, no number is given. Some structures have more than one record in an assay (separate samples or runs), and their calls can disagree. Active and inactive are the calls of the source. Unless noted, the call rests on the fitted dose curve; in most records, active means well fitted curve in the direction sought with a large enough effect in the repeat runs; inconclusive means weak or mixed curves; inactive means no such curve, though single readings can be large; an effect the other way counts as inactive or inconclusive.

Columns and labels:
[1] = qHTS assay to identify small molecule agonists of the peroxisome proliferator-activated receptor delta (PPARd) signaling pathway - cell viability counter screen (AID 743211); further: nearly all actives have a fitted effect of over 55% in size; further: potency means the concentration at half of the fitted maximal effect
Method in brief: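 Counter screen for cytotoxicity run in parallel with the PPARd reporter screen. Beta-lactamase reporter HEK293H cells exposed to compounds 17 h; ATP-based CellTiter-Glo luminescence quantified viability.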

[2] = target: Peroxisome proliferator-activated receptor delta (Homo sapiens) (UniProt Q03181); assay: qHTS assay to identify small molecule agonists of the peroxisome proliferator-activated receptor delta (PPARd) signaling pathway (AID 743212; calls by dose curve)
Chain of Peroxisome proliferator-activated receptor delta (Homo sapiens) (Q03181 whole entry, looked up): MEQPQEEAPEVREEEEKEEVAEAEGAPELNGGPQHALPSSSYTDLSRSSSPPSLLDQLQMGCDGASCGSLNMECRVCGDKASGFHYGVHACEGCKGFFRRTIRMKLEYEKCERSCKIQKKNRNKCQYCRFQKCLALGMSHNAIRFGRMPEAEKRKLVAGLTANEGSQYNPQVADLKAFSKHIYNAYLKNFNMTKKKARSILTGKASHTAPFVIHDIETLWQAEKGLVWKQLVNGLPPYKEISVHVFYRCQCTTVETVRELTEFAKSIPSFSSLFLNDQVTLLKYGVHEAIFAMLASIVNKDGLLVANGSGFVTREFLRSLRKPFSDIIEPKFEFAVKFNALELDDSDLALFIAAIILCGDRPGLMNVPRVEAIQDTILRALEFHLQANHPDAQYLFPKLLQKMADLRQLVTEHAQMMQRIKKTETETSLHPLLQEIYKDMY
Method in brief: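 Quantitative high-throughput agonist screen in a HEK293H beta-lactamase reporter line under UAS control. Compounds in DMSO, at 37 C. Fluorescence read after 2 h with FRET substrate at room temperature.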

[3] = qHTS assay to identify small molecule antagonists of the peroxisome proliferator-activated receptor delta (PPARd) signaling pathway - cell viability counter screen (AID 743213); further: nearly all actives have a fitted effect of over 50% in size; further: potency means the concentration at half of the fitted maximal effect
Method in brief: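 Luminescence from CellTiter-Glo, added after the bla read and incubated 30 min at room temperature, gives viability of HEK293H PPARd-bla cells exposed to compounds for 17 h at 37 C with 300 nM L165041.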

[4] = target: Peroxisome proliferator-activated receptor delta (Homo sapiens) (UniProt Q03181); assay: qHTS assay to identify small molecule antagonists of the peroxisome proliferator-activated receptor delta (PPARd) signaling pathway (AID 743215; active means well fitted inhibition curve with a large enough effect in the signal ratio in the repeat runs, not every such curve was filed as active; the % refers to the signal ratio;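 further: cells stimulated with agonist L165041 at 300 nM final during compound exposure; series mostly up to about 62 µM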)
Method in brief: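 Inhibition of L165041-driven (300 nM final) PPARd signaling is scored in HEK293H UAS-bla cells. Exposure lasts 17 h at 37 C; beta-lactamase activity is then read by FRET substrate fluorescence after 2 h at room temperature.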

[5] = qHTS assay to identify small molecule agonists of the farnesoid-X-receptor (FXR) signaling pathway - cell viability counter screen (AID 743218); further: nearly all actives have a fitted effect of over 45% in size; further: potency means the concentration at half of the fitted maximal effect
Method in brief: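 Cytotoxicity counter-screen run in parallel, same wells: FXR-UAS-bla HEK 293T cells dosed 16 h at 37 C, viability read by CellTiter-Glo luminescence after 30 min at room temperature.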

[6] = qHTS assay to identify small molecule antagonists of the farnesoid-X-receptor (FXR) signaling pathway - cell viability counter screen (AID 743221; active means well fitted cell-killing curve with a large enough effect in the repeat runs, not every such curve was filed as active; further: nearly all actives have a fitted effect of over 50% in size; further: potency means the concentration at half of the fitted maximal effect)
Method in brief: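 Multiplexed counter screen: viability of FXR-bla HEK 293T cells under agonist stimulation by chenodeoxycholic acid (50 uM, final) and test compound for 16 h at 37 C, measured by CellTiter-Glo luminescence in the reporter wells.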

[7] = target: Vitamin D3 receptor (Homo sapiens) (UniProt P11473); assay: qHTS assay to identify small molecule agonists of the vitamin D receptor (VDR) signaling pathway (AID 743222; calls by dose curve)
Chain of Vitamin D3 receptor (Homo sapiens) (P11473 whole entry, looked up): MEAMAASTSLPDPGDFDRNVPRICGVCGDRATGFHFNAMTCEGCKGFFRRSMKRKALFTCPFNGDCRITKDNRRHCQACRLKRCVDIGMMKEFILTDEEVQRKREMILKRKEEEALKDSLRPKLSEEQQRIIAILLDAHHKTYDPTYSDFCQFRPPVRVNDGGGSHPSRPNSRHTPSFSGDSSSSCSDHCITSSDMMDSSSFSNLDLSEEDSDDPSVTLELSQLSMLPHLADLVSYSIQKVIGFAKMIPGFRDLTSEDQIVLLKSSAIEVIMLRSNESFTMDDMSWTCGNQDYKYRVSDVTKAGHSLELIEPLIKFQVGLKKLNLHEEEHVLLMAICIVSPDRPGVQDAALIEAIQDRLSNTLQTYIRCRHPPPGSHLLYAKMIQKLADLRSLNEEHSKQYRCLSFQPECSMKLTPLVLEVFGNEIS
Method in brief: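 Quantitative HTS agonist-mode screen: compounds in DMSO were pin-transferred onto VDR-bla cells and incubated 16 h at 37C, 5% CO2. Reporter activity was detected with LiveBLAzer B/G FRET substrate after 2 h at room temperature.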

[8] = target: Vitamin D3 receptor (Homo sapiens) (UniProt P11473); assay: qHTS assay to identify small molecule antagonists of the vitamin D receptor (VDR) signaling pathway (AID 743223; active means well fitted inhibition curve with a large enough effect in the signal ratio in the repeat runs, not every such curve was filed as active; the % refers to the signal ratio)
Method in brief: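 Cells carrying a VDR-driven beta-lactamase reporter (VDR-bla) were co-treated with compound and 3 nM final 1alpha,25-dihydroxyvitamin D3 for 16 h at 37C; reporter activity was measured as FRET substrate fluorescence after 2 h at room temperature.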

[9] = qHTS assay to identify small molecule agonists of the vitamin D receptor (VDR) signaling pathway - cell viability counter screen (AID 743224); further: nearly all actives have a fitted effect of over 50% in size; further: potency means the concentration at half of the fitted maximal effect
Method in brief: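 Viability is measured in the same wells as the VDR-bla reporter assay: after 16 h compound treatment and 2 h substrate loading, CellTiter-Glo is added and luminescence read 30 min later.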

[10] = qHTS assay to identify small molecule antagonists of the vitamin D receptor (VDR) signaling pathway - cell viability counter screen (AID 743225); further: nearly all actives have a fitted effect of over 50% in size
Method in brief: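 HEK293T VDR-bla; cpd + 1a,25-(OH)2D3 3 nM final, 16 h 37C/5% CO2; B/G FRET substrate 2 h RT; then CellTiter-Glo 30 min RT, luminescence.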

[11] = qHTS assay to identify small molecule agonists of the NFkB signaling pathway - cell viability counter screen (AID 1159515; calls by dose curve; further: nearly all actives have a fitted effect of over 55% in size; further: potency means the concentration at half of the fitted maximal effect)
Method in brief: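 Multiplexed viability readout: after the 5 hr compound exposure and 1.5 hr FRET substrate step, CellTiter-Glo reagent went into the same NFkB-bla ME-180 wells; ATP luminescence was measured after 30 min at room temperature.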

[12] = qHTS assay to identify small molecule agonists of the endoplasmic reticulum stress response signaling pathway (AID 1159516; active means well fitted activation curve with a large enough effect in the signal ratio in the repeat runs, not every such curve was filed as active; the % refers to the signal ratio)
Method in brief: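 Tox21 10K library screened in quantitative HTS format on ESRE-bla HeLa cells, a beta-lactamase reporter under ER stress response element control; 5 hr treatment, FRET read.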

[13] = qHTS assay to identify small molecule agonists of the endoplasmic reticulum stress response signaling pathway - cell viability counter screen (AID 1159517; calls by dose curve)
Method in brief: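 Counter-screen wells were identical to the reporter wells. Cells were plated at 1,500 per well and dosed for 5 hr, then read for luminescence 30 min after CellTiter-Glo addition.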

[14] = qHTS assay to identify small molecule antagonists of the retinoid-related orphan receptor gamma (ROR-gamma) signaling pathway - cell viability counter screen (AID 1159520); further: nearly all actives have a fitted effect of over 50% in size; further: potency means the concentration at half of the fitted maximal effect
Method in brief: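 Tet-on ROR gamma CHO cells were given compounds for 2 hr, then doxycycline hyclate at 1 uM final, and incubated 16 hr at 37 C. Viability was measured as ATP content by CellTiter-Glo luminescence.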

[15] = target: Nuclear receptor ROR-gamma (Homo sapiens) (UniProt P51449); assay: qHTS assay to identify small molecule antagonists of the retinoid-related orphan receptor gamma (ROR-gamma) signaling pathway (AID 1159521; further: nearly all actives have a fitted effect of over 50% in size; further: potency means the concentration at half of the fitted maximal effect)
Method in brief: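 Cells were plated, rested 4 h at 37 C, exposed to compounds for 2 h, then given 1 uM final doxycycline hyclate to induce RORγ expression. After 16 h, ONE-Glo luminescence from the ROR response element reporter was measured.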

[16] = qHTS assay to identify small molecule agonists of the AP-1 signaling pathway - cell viability counter screen (AID 1159525; calls by dose curve; further: nearly all actives have a fitted effect of over 55% in size; further: potency means the concentration at half of the fitted maximal effect)
Method in brief: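 AP-1-bla ME-180 cells in Opti-MEM with 0.5% dialyzed FBS, compound exposure 5 h at 37 C in 15-point titration. Viability read in the same wells as ATP content by CellTiter-Glo luminescence, normalised to tetra-n-octylammonium bromide and DMSO controls.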

[17] = qHTS assay to identify small molecule agonists of the AP-1 signaling pathway (AID 1159526; calls by dose curve)
[18] = target: Retinoic acid receptor RXR-alpha (Homo sapiens) (UniProt P19793); assay: qHTS assay to identify small molecule agonists of the RXR signaling pathway (AID 1159527; calls by dose curve; further: nearly all actives have a fitted effect of over 35% in size; further: potency means the concentration at half of the fitted maximal effect)
Chain of Retinoic acid receptor RXR-alpha (Homo sapiens) (P19793 whole entry, looked up): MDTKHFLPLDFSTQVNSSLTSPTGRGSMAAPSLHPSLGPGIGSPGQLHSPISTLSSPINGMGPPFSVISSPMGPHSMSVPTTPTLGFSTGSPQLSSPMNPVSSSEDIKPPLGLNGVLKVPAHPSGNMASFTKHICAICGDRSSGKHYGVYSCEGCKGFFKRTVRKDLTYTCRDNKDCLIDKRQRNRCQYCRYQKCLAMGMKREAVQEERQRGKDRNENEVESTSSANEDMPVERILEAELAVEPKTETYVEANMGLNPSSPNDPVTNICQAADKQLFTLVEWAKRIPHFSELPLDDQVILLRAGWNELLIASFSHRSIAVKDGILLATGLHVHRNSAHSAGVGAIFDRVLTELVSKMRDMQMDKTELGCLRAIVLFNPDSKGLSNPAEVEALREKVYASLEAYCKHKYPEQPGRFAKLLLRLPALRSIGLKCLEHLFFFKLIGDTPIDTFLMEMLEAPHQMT
Method in brief: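 Cells plated at 2,000/well, rested 5 hr at 37 C, pin-dosed with DMSO compound solutions, incubated 16 hr, then loaded with B/G FRET substrate for 2 hr at RT before dual-emission fluorescence reading.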

[19] = target: Bile acid receptor (Homo sapiens) (UniProt Q96RI1); assay: qHTS assay to identify small molecule antagonists of the farnesoid-X-receptor (FXR) signaling pathway (AID 743217; active means well fitted inhibition curve with a large enough effect in the signal ratio in the repeat runs, not every such curve was filed as active; the % refers to the signal ratio)
Chain of Bile acid receptor (Homo sapiens) (Q96RI1 whole entry, looked up): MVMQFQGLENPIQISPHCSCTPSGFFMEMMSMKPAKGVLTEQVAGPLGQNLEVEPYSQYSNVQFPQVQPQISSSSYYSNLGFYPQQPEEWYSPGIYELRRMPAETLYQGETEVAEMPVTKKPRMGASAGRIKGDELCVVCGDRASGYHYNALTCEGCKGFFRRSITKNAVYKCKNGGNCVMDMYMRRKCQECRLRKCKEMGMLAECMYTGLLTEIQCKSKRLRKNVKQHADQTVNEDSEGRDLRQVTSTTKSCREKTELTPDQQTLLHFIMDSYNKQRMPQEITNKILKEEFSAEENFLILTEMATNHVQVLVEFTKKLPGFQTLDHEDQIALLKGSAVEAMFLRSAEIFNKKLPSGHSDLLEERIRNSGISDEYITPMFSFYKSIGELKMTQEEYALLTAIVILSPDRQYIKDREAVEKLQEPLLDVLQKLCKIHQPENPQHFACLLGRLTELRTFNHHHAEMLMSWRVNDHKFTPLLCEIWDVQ
Method in brief: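 Antagonist mode against 50 uM (final) chenodeoxycholic acid stimulation in FXR-bla HEK 293T cells, 16 h at 37 °C. Inhibition detected as reduced beta-lactamase activity via LiveBLAzer B/G FRET fluorescence after 2 h at room temperature.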

[20] = target: Bile acid receptor (Homo sapiens) (UniProt Q96RI1); assay: qHTS assay to identify small molecule agonists of the farnesoid-X-receptor (FXR) signaling pathway (AID 743220; active means well fitted activation curve with a large enough effect in the signal ratio in the repeat runs, not every such curve was filed as active; the % refers to the signal ratio)
Method in brief: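 Beta-lactamase reporter under UAS control in GeneBLAzer FXR HEK 293T cells (5000/well) measured with LiveBLAzer FRET substrate after 2 h at room temperature. Compound exposure lasted 16 h at 37C.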

Row | Compound | Potency [1] | Potency [2] | Potency [3] | Potency [4] | Potency [5] | Potency [6] | outcome [7] | Potency [8] | Potency [9] | Potency [10] | Potency [11] | Potency [12] | Potency [13] | Potency [14] | Potency [15] | Potency [16] | outcome [17] | Potency [18] | Potency [19] | Potency [20]
1 | ClCC(Cl)CCl | inactive | inactive | inactive | inactive | inactive | inactive | inactive | inactive | inactive | inactive | inactive | inactive | inactive | inactive | inactive | inactive | inactive | inactive |  | 
2 | N#Cc1cccnc1 | inactive | inactive |  | inactive | inactive | inactive | inactive | inactive | inactive | inactive | inactive | inactive | inactive | inactive | inactive | inactive | inactive | inactive | inactive | inactive
3 | CCOP(=O)(OCC)OCC | inactive | inactive | inactive |  |  | inactive | inactive | inactive | inactive | inactive | inactive | inactive | inactive | inactive | inactive | inactive | inactive | 5.49 µM (active) |  | 
4 | Cc1cc(Cl)ccc1N=CN(C)C | inactive | inactive | inactive | inactive |  |  | inactive | inactive | inactive | inactive | inactive | inactive | inactive | inactive | inactive | inactive | inactive | inactive |  | 
5 | CN(C)P(=O)(N(C)C)N(C)C | inactive | inactive | inactive | inactive | inactive |  | inactive | inactive | inactive | inactive | inactive | inactive | inactive | inactive | inactive | inactive | inactive | inactive | inactive | inactive
6 | C[N+](C)(C)CC(=O)[O-] | inactive | inactive | inactive | inactive | inactive | inactive |  |  | inactive | inactive | inactive | inactive | inactive | inactive | inactive | inactive | inactive | inactive |  | 
7 | CCCCCCCCCCCCCl | inactive | inactive |  | inactive | inactive | inactive | inactive | inactive | inactive | inactive | inactive | inactive | inactive | inactive | inactive | inactive | inactive | inactive |  | 
8 | CS(=O)(=O)NC(=O)c1cc(Oc2ccc(C(F)(F)F)cc2Cl)ccc1[N+](=O)[O-] | inactive |  | inactive |  | inactive |  | inactive |  | inactive | inactive | inactive | inactive | inactive | inactive | inactive | inactive | inactive | inactive | inactive | inactive
9 | Clc1cccc(C(Cl)(Cl)Cl)n1 | inactive |  | inactive |  |  | inactive |  |  | inactive | inactive | inactive | inactive | inactive | inactive | inactive | inactive | inactive | inactive | inactive | inactive
10 | COc1ccc(C=O)cc1OC | inactive |  | inactive |  |  |  |  |  | inactive | inactive | inactive | inactive | inactive | inactive | inactive | inactive | inactive | inactive |  | 
11 | Clc1cccc(Cl)c1 | inactive | inactive | inactive | inactive | inactive | inactive | inactive | inactive | inactive | inactive | inactive | inactive | inactive | inactive | 30.4 µM (active) | inactive | inactive |  |  | 
12 | Clc1ccccc1-c1nnc(-c2ccccc2Cl)nn1 | inactive | inactive |  | inactive | inactive |  | inactive | inactive | inactive | inactive | inactive | inactive | inactive | inactive | inactive | inactive | inactive | inactive |  | 
13 | CC1(C)Cc2cccc(O)c2O1 | inactive |  | inactive |  | inactive |  | inactive | inactive | inactive | inactive | inactive | inactive | inactive | inactive | inactive | inactive | inactive | inactive |  | 
14 | Cc1ccc(N=CN(C)C=Nc2ccc(C)cc2C)c(C)c1 | 49.2 µM (active) and 48.9 µM (active) and inactive |  |  |  | inactive | inactive | inactive |  | 39.1 µM (active) and 38.9 µM (active) | inactive | 54.9 µM (active) and inactive | inactive | inactive | inactive | 48.8 µM (active) and 54.4 µM (active) and inactive | 54.9 µM (active) and inactive | inactive | inactive |  | 
15 | O=S(=O)(O)C(F)(F)C(F)(F)C(F)(F)C(F)(F)C(F)(F)C(F)(F)C(F)(F)C(F)(F)F | inactive |  | 26.2 µM (active) and 43.6 µM (active) |  | 52.3 µM (active) and 49 µM (active) and 33.6 µM (active) | 41.6 µM (active) and 13.8 µM (active) and 6.16 µM (active) | inactive | inactive |  |  | inactive | inactive | inactive | inactive | inactive | inactive | inactive | inactive |  | 
16 | OC(c1ccc(Cl)cc1)(c1cncnc1)c1ccccc1Cl (stereo unspecified) | inactive | inactive | inactive | inactive |  |  | inactive | inactive | inactive | inactive | inactive | inactive | inactive | 15.6 µM (active) and inactive | 4.4 µM (active) and 54.5 µM (active) | inactive | inactive |  |  | 
17 | CC(C)(O)C#N | inactive |  |  |  |  |  | inactive | inactive | inactive | inactive | inactive | inactive | inactive | inactive | inactive | inactive | inactive | inactive | inactive | inactive
18 | Clc1ccc(C(Cl)(Cl)Cl)cc1 | inactive |  | inactive |  | inactive | inactive |  |  | inactive | inactive | inactive | inactive | inactive | inactive | inactive | inactive | inactive | inactive | inactive | inactive
